Bioassay records deposited in PubChem BioAssay by several laboratories.
Hits are enriched below; roughly 1.9% of the tested compounds scored in any of these assays.
14-3-3 Bad inh: inhibitors of 14-3-3 zeta/Bad binding, primary screen, biochemical, TR-FRET, bovine 14-3-3 zeta; 14-3-3 protein zeta/delta (Bos taurus), P63103; TR-FRET 14-3-3zeta/Dy647-pBad peptide displacement, 1 h; inhibition, % at 21.7 µM; hit rate 0.71% among 220,000; AID 781, 2007;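 active = inhibition above about 70%, limit read from the data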;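 also: 0% = full 14-3-3 plus peptide FRET controls and 100% = background without 14-3-3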
PABP1 MLLE inh: inhibitors of PABP1 MLLE–PAM2 peptide binding, primary screen, biochemical, fluorescence polarization, FITC-PAM2, GST-MLLE. Polyadenylate-binding protein 1 (Homo sapiens), P11940. inhibition, % at 20 µM. hit rate 0.36% among 360,000. AID 588489, 2011; in the data active = inhibition above about 35%, passing the limit was not always enough;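 also: plate controls were DMSO wells with GST-MLLE for no effect and wells lacking GST-MLLE protein for full effect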
PABP FP inh: PABP poly(A) RNA binding inhibitors, primary screen, biochemical, fluorescence polarization, uHTS; Polyadenylate-binding protein 1 (Homo sapiens), P11940; calls only at 35 µM; hit rate 1% among 290,000; AID 2014, 2009;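 also: calls also rest on retests at 20 µM and on dose response follow-up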
eIF4E-4G inh: eIF4E–eIF4G protein interaction inhibitors, primary screen, biochemical, uHTS, TR-FRET, eIF4GI fragment; Eukaryotic translation initiation factor 4E (Mus musculus) + Eukaryotic translation …; TR-FRET eIF4E-eIF4GI(517-606) binding, 2 h; inhibition, % at 21.7 µM; hit rate 0.37% among 220,000; AID 782, 2007;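 active = inhibition above about 30%, limit read from the data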;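 also: 0% = full FRET control wells and 100% = background wells lacking eIF4GI fragment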
eIF4H FP inh: human eIF4H binding inhibitors, primary screen, translation initiation inhibitor project, biochemical, uHTS, fluorescence polarization; inhibition, % at 35 µM; AID 2012, 2009; eIF4H fluorescence polarization binding assay; hit rate 0.94% among 290,000; Eukaryotic translation initiation factor 4H (Homo sapiens), Q15056;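 also: calls also rest on retests at 20 µM and on dose response follow-up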
* = called active by the depositor; ! = a repeat was not active; [ ] = remark or other dose. Unless noted, no rule for the calls is given here.

For CCOC(=O)c1cc2c(=O)n3ccccc3nc2n(Cc2ccco2)c1=NC(=O)c1cccnc1 the results were 14-3-3 Bad inh -5, PABP1 MLLE inh 2, PABP FP inh inactive, eIF4E-4G inh 5 and eIF4H FP inh 43.
Screening COc1cccc(-c2nc(CSCC(=O)NCC3CCCO3)c(C)o2)c1 (centres undefined) returned 14-3-3 Bad inh -9, PABP1 MLLE inh 46*, PABP FP inh inactive, eIF4E-4G inh -6 and eIF4H FP inh -5.
CC(=O)c1cccc(N2C(=O)CC(N3CCN(S(=O)(=O)c4ccc(Cl)cc4)CC3)C2=O)c1 (centres undefined) was read as PABP1 MLLE inh 5.
`O=C(CSc1ncccn1)NN=C1CCCCCC1` gave 14-3-3 Bad inh 2, PABP1 MLLE inh 1, PABP FP inh active, eIF4E-4G inh 3 and eIF4H FP inh 82*.
`CCC(C)C(=O)Nc1nnc(SCC(=O)Nc2ccc(F)cc2)s1` (centres undefined) gave 14-3-3 Bad inh 34, PABP1 MLLE inh -1, PABP FP inh inactive, eIF4E-4G inh -2 and eIF4H FP inh -12.
CCCN1CCN(C(=O)CCCNC(=O)Cn2cnc3sc(C)c(C)c3c2=O)CC1 was read as 14-3-3 Bad inh 7, PABP1 MLLE inh 6, PABP FP inh inactive, eIF4E-4G inh 36*[fluorescence artefact?] and eIF4H FP inh -11.
COc1cccc2c1Oc1ncccc1N(C(=O)CCC(=O)NCc1ccccc1F)C2 was read as PABP1 MLLE inh -11, PABP FP inh inactive and eIF4H FP inh -2.
For COc1ccc(C(=O)NC(=S)Nc2ccc(S(=O)(=O)Nc3cc(OC)nc(OC)n3)cc2)cc1 the results were PABP1 MLLE inh 22, PABP FP inh inactive and eIF4H FP inh -11.
`CNc1cnc(-c2cccc(C(=O)N3CCOCC3)c2)cn1` gave PABP1 MLLE inh -8.
Screening O=C1CC(c2ccco2)CC(O)=C1C=NCC1CCNCC1 (centres undefined) returned 14-3-3 Bad inh -4, PABP1 MLLE inh 24, PABP FP inh active, eIF4E-4G inh 0 and eIF4H FP inh 94*.
C[C@@H](NC(=O)/C(C#N)=C/c1ccc(O)c(O)c1)c1ccccc1 was read as PABP1 MLLE inh -26.
`CCOC(=O)C1=CN(Cc2ccco2)S(=O)(=O)N(C)C1CC` (centres undefined) gave PABP1 MLLE inh 2.
Screening CCOc1ccc(CN(C)CC(=O)Nc2ccc3c(c2)CCC3)cc1OC returned 14-3-3 Bad inh -8, PABP1 MLLE inh 1, PABP FP inh inactive, eIF4E-4G inh 2 and eIF4H FP inh 76*.
Screening CC(=O)C1C(c2ccc(C)cc2)c2c(noc2C)CC1(C)O (centres undefined) returned 14-3-3 Bad inh -4, PABP1 MLLE inh 0, PABP FP inh inactive, eIF4E-4G inh 1 and eIF4H FP inh 4.
`O=C(c1ccc(S(=O)(=O)N2CCCC2)cc1)N1CCCCC1` gave PABP1 MLLE inh -8.
Screening COc1nccnc1NS(=O)(=O)c1ccc(NC(=S)NC(=O)/C=C/c2ccc(F)cc2)cc1 returned 14-3-3 Bad inh -3, PABP1 MLLE inh 24, PABP FP inh inactive, eIF4E-4G inh 1 and eIF4H FP inh -7.
`COC(=O)c1nn(-c2ccc(OC)cc2)c(=O)cc1Sc1ccc(C)cc1` gave 14-3-3 Bad inh -4, PABP1 MLLE inh 2, PABP FP inh inactive, eIF4E-4G inh 3 and eIF4H FP inh 0.
Screening Cc1cc(C(=O)CSc2nnc(N)s2)c(C)n1C1CC1 returned PABP1 MLLE inh 18.
`COCc1cc(C)nc(SCC(=O)Oc2ccccc2)c1C#N` gave 14-3-3 Bad inh -4, PABP1 MLLE inh 4, PABP FP inh inactive, eIF4E-4G inh 0 and eIF4H FP inh 8.
For Cc1cnc(C(=O)NCc2ccc(Cl)cc2Cl)cn1 the results were 14-3-3 Bad inh -2, PABP1 MLLE inh -12, PABP FP inh active, eIF4E-4G inh 3 and eIF4H FP inh active.
Screening O=C(COc1ccc(F)cc1)NCCN1CCCC1 returned PABP1 MLLE inh 0, PABP FP inh inactive and eIF4H FP inh 0.
`Cc1cccc(NC(=S)NC(=O)/C=C/c2ccco2)n1` gave 14-3-3 Bad inh -7, PABP1 MLLE inh 11, PABP FP inh active, eIF4E-4G inh -4 and eIF4H FP inh 56*.
`Cc1ccc(S(=O)(=O)Nc2cc(C)c(O)c(Sc3n[nH]c(C)n3)c2)cc1` gave PABP1 MLLE inh 42*, PABP FP inh inactive and eIF4H FP inh 12.
`COc1ccc(S(=O)(=O)N(C)C)cc1NC(=O)c1ccc(OCC2CCCO2)cc1` (centres undefined) gave PABP1 MLLE inh -10.
`COc1ccc(CCNC(=O)c2cc3c(=O)n4ccccc4nc3n(Cc3ccco3)c2=N)cc1OC` gave PABP1 MLLE inh -2, PABP FP inh inactive and eIF4H FP inh 87*.
For Cc1ccc(S(=O)(=O)N2CCOCC2)cc1C(=O)O the results were 14-3-3 Bad inh -8, PABP1 MLLE inh -9, PABP FP inh inactive, eIF4E-4G inh -9 and eIF4H FP inh -2.
For CCOc1cc(/C=N\Nc2ccc([N+](=O)[O-])cc2)ccc1OCC(=O)Nc1ccc(C)c(C)c1 the results were 14-3-3 Bad inh 12, PABP1 MLLE inh -109, PABP FP inh inconclusive, eIF4E-4G inh -14 and eIF4H FP inh inconclusive.
Screening O=C1NC(=O)C(CC(=O)N(Cc2ccco2)C2(C(=O)NC3CCCC3)CCCCC2)N1 (centres undefined) returned 14-3-3 Bad inh -8, PABP1 MLLE inh 14, PABP FP inh inactive, eIF4E-4G inh -4 and eIF4H FP inh -3.
COc1ccc([C@@H]2C[C@H](c3ccccc3)Oc3cc(C)cc(C)c32)cc1 was read as 14-3-3 Bad inh -10, PABP1 MLLE inh -5, PABP FP inh inactive, eIF4E-4G inh -6 and eIF4H FP inh -2.
Screening COc1cc(C(CC(=O)N2CCCC2)c2c(OC)cc(OC)c3ccc(=O)oc23)cc(OC)c1OC (centres undefined) returned 14-3-3 Bad inh -2, PABP1 MLLE inh 43*, PABP FP inh inactive, eIF4E-4G inh 3 and eIF4H FP inh 52*.
O=C(Nc1ccc(F)cc1)C(NC1CCCCC1)c1ccccc1 (centres undefined) was read as 14-3-3 Bad inh -29, PABP1 MLLE inh -2, PABP FP inh active, eIF4E-4G inh 1 and eIF4H FP inh 2.7*.
`Cc1[nH]n(-c2ccc(F)cc2)c(=O)c1/C=N/c1sc2c(c1C#N)CCCC2` gave 14-3-3 Bad inh 81*, PABP1 MLLE inh -7, PABP FP inh inactive, eIF4E-4G inh 4 and eIF4H FP inh 9.
Screening O=C(NC(=S)N1CCN(Cc2ccc3c(c2)OCO3)CC1)c1cccc(Br)c1 returned 14-3-3 Bad inh -9, PABP1 MLLE inh 8, PABP FP inh active, eIF4E-4G inh 20 and eIF4H FP inh active.
